Experimental data reported in PubChem BioAssay AID720700 (The Scripps Research Institute Molecular Screening Center, 2013).
In all, about 370,000 compounds went through this assay and about 3,100 (0.84%) were called active. Rule as the data show it: active = inhibition above about 9.5%; inactive = the rest. For the sample, actives were picked, then their nearest neighbours and some compounds at random.

Each molecule was assayed against 1-phosphatidylinositol 4,5-bisphosphate phosphodiesterase gamma-1 (Homo sapiens) (UniProt P19174) (assay: PLC-gamma1 enzyme inhibitors, primary screen, biochemical, fluorescence, purified enzyme (AID 720700)). Conditions: purified PLC-gamma1, fluorogenic substrate, at 12.2 µM, stronger effect = higher value.
Sequence of 1-phosphatidylinositol 4,5-bisphosphate phosphodiesterase gamma-1 (Homo sapiens) (P19174 whole entry, looked up): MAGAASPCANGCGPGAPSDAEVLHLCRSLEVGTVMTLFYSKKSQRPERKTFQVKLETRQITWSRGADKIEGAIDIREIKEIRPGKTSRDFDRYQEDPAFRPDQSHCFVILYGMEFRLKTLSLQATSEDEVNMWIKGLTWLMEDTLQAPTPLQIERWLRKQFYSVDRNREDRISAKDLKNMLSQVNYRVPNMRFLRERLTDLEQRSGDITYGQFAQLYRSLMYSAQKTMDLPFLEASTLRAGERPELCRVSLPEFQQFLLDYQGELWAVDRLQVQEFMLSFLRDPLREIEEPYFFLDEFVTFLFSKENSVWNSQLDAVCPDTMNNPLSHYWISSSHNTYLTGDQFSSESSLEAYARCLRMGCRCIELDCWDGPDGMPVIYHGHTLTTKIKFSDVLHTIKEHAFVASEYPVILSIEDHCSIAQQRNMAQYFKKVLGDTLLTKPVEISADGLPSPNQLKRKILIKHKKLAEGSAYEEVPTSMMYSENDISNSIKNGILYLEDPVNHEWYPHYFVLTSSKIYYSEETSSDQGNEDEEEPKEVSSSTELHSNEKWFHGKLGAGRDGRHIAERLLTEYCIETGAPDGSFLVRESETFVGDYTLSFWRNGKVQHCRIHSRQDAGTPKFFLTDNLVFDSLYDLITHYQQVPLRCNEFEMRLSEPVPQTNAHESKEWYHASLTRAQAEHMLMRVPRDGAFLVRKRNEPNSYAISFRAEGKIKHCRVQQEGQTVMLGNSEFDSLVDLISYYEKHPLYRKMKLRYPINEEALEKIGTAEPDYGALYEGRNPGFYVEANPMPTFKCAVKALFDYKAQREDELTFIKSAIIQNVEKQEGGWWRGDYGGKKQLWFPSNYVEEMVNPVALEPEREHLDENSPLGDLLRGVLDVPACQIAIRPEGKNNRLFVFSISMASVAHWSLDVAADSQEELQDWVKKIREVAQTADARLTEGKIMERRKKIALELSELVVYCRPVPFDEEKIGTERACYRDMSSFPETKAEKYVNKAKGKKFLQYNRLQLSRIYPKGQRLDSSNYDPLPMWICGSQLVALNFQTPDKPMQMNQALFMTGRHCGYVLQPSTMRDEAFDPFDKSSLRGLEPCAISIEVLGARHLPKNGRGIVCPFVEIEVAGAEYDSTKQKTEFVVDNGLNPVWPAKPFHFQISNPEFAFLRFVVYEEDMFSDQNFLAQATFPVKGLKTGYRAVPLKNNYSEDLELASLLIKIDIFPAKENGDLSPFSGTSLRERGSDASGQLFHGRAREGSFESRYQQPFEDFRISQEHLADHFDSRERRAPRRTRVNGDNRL

| SMILES | inhibition |
| --- | --- |
| Cc1nc2ccc(NC(=O)c3cccc(S(=O)(=O)N4CCOCC4)c3)cc2s1 | 14% (active) |
| COc1ccnc(C(=O)N2CCC(Oc3cccnc3)CC2)c1 | 0.2% (inactive) |
| Cc1cccc(NC(=O)c2ccc3c(=O)n(CC4CCCO4)c(=S)[nH]c3c2)c1 (centres undefined) | 10.2% (active) |
| CCOC(=O)[C@]12CCCC3=C1N(CCC3)C(=O)[C@@H](CC(=O)NCC13CC4CC(CC(C4)C1)C3)C2 | 0.85% (inactive) |
| COCCCNC(=O)C[C@H]1C[C@@]2(C(=O)OC)C(=C[C@H](C(C)(C)C)O[C@@H]2C)N(Cc2ccc(Cl)cc2Cl)C1=O | 1.11% (inactive) |
| COc1ccc(-n2c(SCC(=O)Nc3ccc(C)c(Cl)c3)nc3ccccc3c2=O)cc1 | 5.06% (inactive) |
| CC(CCN1CCC(C(O)(c2ccccc2)c2ccccc2)CC1)Oc1ccc(C(F)(F)F)cc1 (centres undefined) | 6.64% (inactive) |
| O=S1(=O)c2ccc(Br)cc2OC[C@H](Cc2ccccc2)N1Cc1cn(Cc2ccccc2)nn1 | 10.2% (active) |
| Cc1ccc(OCCNC(=O)CN2C(=O)NC3(CCCC3)C2=O)cc1 | 0.18% (inactive) |
| O=C1c2ccccc2C(O)N1Cc1ccccc1Cl (centres undefined) | -1.89% (inactive) |
| O=c1c2ccccc2nnn1CSc1nnnn1-c1ccccc1 | 2.24% (inactive) |
| C=CCn1c(SCC(N)=O)nnc1-c1ccccc1OC | 1.51% (inactive) |
| Fc1ccc(OCc2nn3c(Cn4nnc5ccccc54)nnc3s2)cc1 | -2.02% (inactive) |
| CCCCNC(=O)C[C@@H]1C(=O)N(CCc2ccc(Cl)cc2)C2=CCCC[C@]21C(=O)OCC | 1.96% (inactive) |
| O=C(CCNS(=O)(=O)c1ccc(Br)cc1)NCC1CCCO1 (centres undefined) | 12.3% (active) |
| COc1ccc(NC(=O)N2CCCC2C(=O)NCc2ccccc2Cl)cc1 (centres undefined) | -0.63% (inactive) |
| N#Cc1c(NC(=O)C2CCCO2)sc2c1CCCCC2 (centres undefined) | 12.2% (active) |
| N#C[C@]1(S(=O)(=O)c2ccccc2)C[C@@H]2ON=C(c3cccc(Br)c3)[C@@H]2C1 | 9.78% (active) |
| CCOC(=O)[C@]12CCCCC/C=C\1N(Cc1ccc(OC)cc1)C(=O)[C@H]2CC(=O)N1CCOCC1 | -0.42% (inactive) |
| C#CCNC(=O)C[C@H]1C[C@@]2(C(=O)OC)C(=C[C@H](C(C)C)O[C@@H]2C2CC2)N(Cc2ccco2)C1=O | 0.18% (inactive) |
| COc1ccc(C2(c3ccc(OC)cc3)NC(=O)N(CC(=O)Nc3cc(C)on3)C2=O)cc1 | 0.49% (inactive) |
| C[C@H](C(=O)N(C)c1ccccc1)[C@@H](O)c1ccc(Cl)cc1 | 0.47% (inactive) |
| CCCCN=C1N/C(=C\c2ccco2)C(=O)N1c1ccccc1 | -18.1% (inactive) |
| O=C(CN1CCN(S(=O)(=O)c2ccc(F)cc2)CC1)NC1CC1 | -1.88% (inactive) |
| O=C1NC2(CCCCC2)N=C1c1ccccc1 | 10.4% (active) |
| Cc1nc(CNc2ncnc3ccc(-c4ccc5c(c4)OCO5)cc23)cs1 | -104% (inactive) |
| CCC1S/C(=N/N=C/c2ccco2)NC1=O (centres undefined) | 10.6% (active) |

| SMILES | inhibition |
| --- | --- |
| O=C(CSc1nnc(-c2ccccn2)n1-c1ccc(Cl)cc1)Nc1ccccc1-c1ccccc1 | 0.96% (inactive) |
| CCOc1ccc(NC(=O)[C@H](C)NC(=O)C2CC(=O)N(c3ccc(OC)cc3)C2)cc1 (some centres undefined) | 9.63% (active) |
| Cc1c(C(=O)c2cccc([N+](=O)[O-])c2)c2ccccn2c1CCC#N | 11.7% (active) |
| Cc1cccc(NS(=O)(=O)c2ccc(C)c(C(=O)NCC(c3ccccc3)N(C)C)c2)c1 (centres undefined) | 2.63% (inactive) |
| N#CCC[C@H]1CC[C@]2(CCCN(Cc3ccc(Cl)cc3)C2)O1 | -3.24% (inactive) |
| N#Cc1c(NC(=O)c2ccc(N3CCOCC3)c([N+](=O)[O-])c2)sc2c1CCCC2 | 3.4% (inactive) |
| O=C(NCc1cccnc1)c1cc(C2CCCN(C(=O)CCCc3ccccc3)C2)on1 (centres undefined) | 3.28% (inactive) |
| CS(=O)(=O)N(CC(O)Cn1c2ccccc2c2ccccc21)c1cccc2ccccc12 (centres undefined) | -10.8% (inactive) |
| O=C(CN1CCCCC1)Nc1ccccc1C(=O)NC1CC1 | 3.56% (inactive) |
| O=C1/C(=C\c2ccsc2)NC(=S)N1c1ccccc1 | 9.99% (active) |
| CC(=O)OC12CCCN(C1)/C(=C/c1ccncc1)C2 (centres undefined) | -7.4% (inactive) |
| Cc1ccc(C(=O)N2CCCC2)c(F)c1F | 2.59% (inactive) |
| CCc1c(C)nc(SCC(=O)NC2CCCC2)[nH]c1=O | 0.69% (inactive) |
| COc1ccc2c(C(C)c3ccc(N)cc3)cn(C)c2c1 (centres undefined) | 3.03% (inactive) |
| COc1ccccc1C(=O)Nc1cccc(C(=O)N2CCOCC2)c1 | 12.6% (active) |
| C=CCN1[C@H](CC(C)C)COc2cccc(N3CCCC3)c2S1(=O)=O | -4.7% (inactive) |
| COC(=O)[C@]12C[C@H](CC(=O)NCCCN3CCCC3=O)C(=O)N(CCc3ccc(OC)c(OC)c3)C1=C[C@H](COCc1ccccc1)O[C@@H]2C | 4.14% (inactive) |
| O=C(CCNC(=O)c1ccc(Br)cc1)Nc1cccc(S(=O)(=O)N2CCCCC2)c1 | -1.23% (inactive) |
| COC(=O)C[C@@H]1CC[C@@H]2[C@@H](COc3ccc(NC(=O)Nc4ccc(F)c(F)c4)cc3C(=O)N2C)O1 | 1.9% (inactive) |
| Cc1ccc(Cn2cc(CN3[C@@H](C)COc4cc(Br)ccc4S3(=O)=O)nn2)cc1 | 0.13% (inactive) |
| Cc1ccnc(SCC(=O)Nc2cccc(S(=O)(=O)N3CCOCC3)c2)n1 | 1.32% (inactive) |
| CN(CC(=O)Nc1ccccc1Cl)C(=O)COc1cccc2c1OC(C)(C)C2 | 11.8% (active) |
| C[C@H]1CN(c2ccc(Br)cc2)C(=O)[C@@H]1CC(=O)Nc1ccc(Br)cc1 | -2.46% (inactive) |
| COc1ccc(CCNC2=CC(=O)CC(C)(C)C2)cc1 | 1.19% (inactive) |
| N#Cc1ccccc1OC[C@@H](O)CN1CCC(C(O)(c2ccccc2)c2ccccc2)CC1 | 2.31% (inactive) |
| CCOC(=O)N1CCC(C(N)=O)CC1 | -1.53% (inactive) |
| O=C(CCS(=O)(=O)c1ccccc1)Nc1ccc(Cl)c(Cl)c1 | -5.17% (inactive) |
